# Source: PubChem
# A selection: hits, their analogues and other compounds. The true share with any hit is near 2.6%.
# H9c2 protect = myocardial damage modulation in H9c2 cells. hit rate 0.63% among 360,000. H9c2 cardiomyocytes, H2O2 injury protection, ATPLite, 2 h. AID 588492. protection from H2O2 cell death, % at 20 µM;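 active = compounds giving at least 50% protection of heart cells from peroxide-induced death in the single-dose screen, raw or plate-pattern-corrected value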;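 also: 0% = DMSO wells with peroxide and 100% = DMSO wells without peroxide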
# COUP-TFII inh = NR2F2 (human) inhibition, primary screen; P24468; HEK293T NGFI-A luciferase reporter, luminescence; inhibition, % at 8.6 µM; hit rate 0.7% among 370,000; AID 686940;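 active = inhibition above a per-plate cutoff, mean inhibition of test wells between control levels plus 3 SD, cut at about 38% in these data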;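 also: cells cotransfected with COUP-TFII expression vector driving the NGFI-A reporter; 0% = median of COUP-TF2 test wells and 100% = reporter-only cells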
# Target sequence (P24468 whole entry, looked up): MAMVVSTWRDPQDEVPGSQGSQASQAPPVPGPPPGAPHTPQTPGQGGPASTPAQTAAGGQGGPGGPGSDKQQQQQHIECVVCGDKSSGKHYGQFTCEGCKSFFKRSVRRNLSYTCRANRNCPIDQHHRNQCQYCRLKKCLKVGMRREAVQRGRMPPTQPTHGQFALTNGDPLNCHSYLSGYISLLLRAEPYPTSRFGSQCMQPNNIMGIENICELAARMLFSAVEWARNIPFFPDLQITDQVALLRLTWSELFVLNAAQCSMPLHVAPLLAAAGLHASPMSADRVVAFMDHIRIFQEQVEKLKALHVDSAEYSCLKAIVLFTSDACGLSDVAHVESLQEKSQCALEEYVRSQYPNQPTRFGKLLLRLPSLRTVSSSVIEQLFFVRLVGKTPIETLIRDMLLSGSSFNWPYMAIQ
# 697 NFkB inh = lowers PMA/ionomycin-induced NF-kB signal in 697 B cells; 697 B-cell NF-kB luciferase reporter, 16 h; hit rate 0.33% among 330,000; AID 435022; inhibition, % at 4 µM; in the data active = inhibition above about 35%
# Gli-Sufu antag = Gli-Sufu pathway antagonism. Sufu-KO-LIGHT fibroblasts, Gli luciferase reporter luminescence. inhibition, % at 5 µM. hit rate 0.74% among 340,000;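 active = inhibition above about 55%, limit read from the data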;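 also: 0% = DMSO-treated cells and 100% = wells with medium but no cells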
# Jurkat NFkB inh = lowers PMA/ionomycin-induced NF-kB signal in Jurkat cells; inhibition, % at 4 µM; hit rate 0.53% among 330,000; AID 435003; PMA/ionomycin-induced NF-kB luciferase reporter, luminescence; in the data active = inhibition above about 50%
# TAG inh = inhibitors of triacylglycerol accumulation | H9c2 cells, Nile Red lipid (TAG) fluorescence; cells loaded with 200 µM oleic acid | inhibition, % at 12.5 µM | hit rate 0.66% among 230,000 | AID 651582;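 active = pattern-corrected inhibition of lipid staining of at least 50% with the nuclear-stain viability signal not falling by more than 50%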;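 also: 0% = DMSO wells and 100% = triacsin C control wells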
# * marks the source's active call; other numbers are inactive results; x = not tested or not shown.
SMILES,H9c2 protect,COUP-TFII inh,697 NFkB inh,Gli-Sufu antag,Jurkat NFkB inh,TAG inh
O=C(Cn1cnc([N+](=O)[O-])n1)c1ccccc1,-3,-2,2,24,-1,x
O=C(Nc1ccc2nc(N3CCOCC3)sc2c1)c1cc2ccccc2o1,68*,-15,x,x,x,38
CCOc1ccc2nc(NC(=O)Cc3cccs3)sc2c1,-15,x,-57,-49,-60,64*
COCC(=O)N1CCC(C(=O)NCC2COc3ccccc3O2)CC1 (stereo not drawn),x,18,x,x,x,x
C[C@H]1CCC/C=C/C(=O)c2c(cc(O)c(Cl)c2O)CC(=O)O1,x,-30,x,x,x,x
O=C(CCn1cnc(-c2ccccc2)c1-c1ccccc1)N/N=C/c1ccccc1O,57*,1,-14,0,26,x
Cc1cccc(OCc2n(CC(=O)OC3CC(C)CCC3C(C)C)c3ccccc3[n+]2C)c1 (stereo not drawn),-21,x,-14,46,45,98*
O=C(NCCN1CCOCC1)c1cnn2c(-c3ccccc3)cc(-c3ccccc3)nc12,79*,-3,27,10,-19,x
COc1ccc(C(=O)N/C(=C\c2ccco2)C(=O)OCc2ccco2)cc1,-2,10,-31,5,-22,5
Cc1ccc(C(=O)N/N=C\c2ccc(-c3ccc(Cl)cc3)o2)cn1,60*,-13,-17,-10,-2,9
COC[C@H]1CCCN1c1ccc2c(c1)O[C@H](C)CCN(C1CC1)S2(=O)=O,x,14,x,x,x,x
CCOC(=O)c1cc(C#N)c(SCC(=O)c2cc(C#N)c(SC)nc2C)[nH]c1=O,76*,-13,13,4,-7,x
CCCCC(=O)Nc1cc2nn(-c3ccc(OC)cc3)nc2cc1C,1,-10,-170,-66,-120,x
COc1cccc(/C=N/NC(=O)C(=O)N/N=C/c2cccc(OC)c2O)c1O,66*,13,x,18,x,x
O=C1c2cccnc2Oc2ccc(Cl)cc2N1Cc1ccc(F)cc1,63*,2,-27,8,-28,x
COC(=O)C1=C(C)N(C)C(=NCC2CC2)NC1c1cccc(C(F)(F)F)c1 (stereo not drawn),x,-2,x,x,x,x
CCSc1nnc(Cn2c(=O)sc3ccccc32)n1-c1ccccc1C,-3,28,6,2,-11,-13
COc1c(Cl)cnn(-c2ccc(C)cc2)c1=O,-7,-3,2,12,12,x
O=C(c1cccc(F)c1)N1CCCC(c2nc(-c3cccs3)no2)C1 (stereo not drawn),x,-7,x,x,x,x
CC(C)CN=Cc1c(O)c([N+](=O)[O-])cc2oc3c(c12)CCCC3,95*,21,-5,-5,7,x
CCn1c(SCC(=O)Nc2nc(-c3ccccc3)cs2)nc2c1c(=O)n(C)c(=O)n2C,-2,-2,-21,-2,0,x
O=S(=O)(Nc1ccc(-c2csc(-c3ccccc3)n2)cc1)c1ccc(F)cc1,-26,0,10,-18,-11,14
COc1ccc(-c2cc(C(=O)N3CCN(c4ccccc4)CC3)c3ccccc3n2)cc1OC,54*,12,4,-1,21,4
Cc1ccc(NC(=O)c2ccncc2)cc1S(=O)(=O)N(C)C,0,-3,-17,-2,-4,x
CN(C)CCCNc1ccc(-c2n[nH]c(=O)c3ccccc23)cc1[N+](=O)[O-],55*,-4,-4,13,-7,2
SMILES,H9c2 protect,COUP-TFII inh,697 NFkB inh,Gli-Sufu antag,Jurkat NFkB inh,TAG inh
Clc1ccc(-c2cc(-c3nnc4sc(Cc5cccs5)nn34)[nH]n2)cc1,x,9,x,x,x,x
NC(=O)c1ccccc1N=Cc1ccccn1,78*,9,-5,3,-9,x
CC(C(=O)NC1CCCC1)N(C(=O)Cn1nnc(-c2ccc(F)cc2)n1)c1ccccc1F (stereo not drawn),64*,24,-13,-11,-17,x
Oc1c(Br)cc(Br)cc1C=NCc1ccccc1,76*,19,25,-9,3,5
Cc1ccc(C(=O)Oc2ccc(Cl)c3cccnc23)cc1[N+](=O)[O-],53*,-3,10,-3,6,-11
CN1[C@@H](Cc2ccccc2)COc2cccc(N3CCSCC3)c2S1(=O)=O,x,0,x,x,x,x
COc1ccc(Nc2nc(Nc3ccc(OC)cc3OC)nc(N3CCN(C)CC3)n2)c(OC)c1,64*,-8,10,6,10,x
O=C(CSc1nc2ccccc2c(=O)[nH]1)N1CCOCC1,67*,3,0,2,-4,x
CSc1nc2ccc(S(=O)(=O)Nc3c(C)n(C)n(-c4ccccc4)c3=O)cc2s1,106*,12,-30,9,-19,x
Cc1ccc(-c2cc(=O)c3ccccc3[nH]2)cc1,25,-14,-28,-10,2,-5
O=S1(=O)c2ccc(N3CCC[C@H]3CO)cc2O[C@@H]2CCN1C2,x,-10,x,x,x,x
O=c1[nH]c(CN2CCN(c3ccc(F)cc3)CC2)nc2ccccc12,13,17,-9,2,5,x
NC1=NC[C@H](Cc2ccc(O)cc2)N1CCc1cc(C(F)(F)F)cc(C(F)(F)F)c1,1,11,-2,-17,2,1
Cc1ccc2occ(C(c3nnnn3C3CCCC3)N3CCN(C(=O)c4ccco4)CC3)c(=O)c2c1 (stereo not drawn),52*,-8,11,2,4,x
O=C(O)c1ccc(N/N=C/c2cc3ccccc3nc2Cl)cc1,0,-31,-151,-37,-12,2
C/C(=N\NC(=O)c1nnn(-c2nonc2N)c1CN1CCc2ccccc21)c1ccccc1O,58*,9,-31,24,9,x
O=C(N/N=C/c1ccc(-c2cccc([N+](=O)[O-])c2)o1)c1ccc([N+](=O)[O-])cc1,72*,8,3,10,9,9
COC(=O)C1=C(C)N(Cc2ccccc2C(F)(F)F)C(=NCc2ccccc2C(F)(F)F)NC1c1cccc(C(F)(F)F)c1 (stereo not drawn),x,10,x,x,x,x
COC(=O)CN1CCN(C(=O)c2csc(-c3ccccc3)n2)CC1,x,-11,x,x,x,x
COc1ccc(C2=NOC(C(=O)NCc3cccs3)C2)cc1 (stereo not drawn),-5,-17,-38,-27,44,17
C[C@@H](NC(=O)/C(C#N)=C/c1ccc(O)c(O)c1)c1ccccc1,62*,-2,-76,4,24,7
CN(C)CCNCCCNc1c2ccccc2nc2cccc([N+](=O)[O-])c12,-6,-1,x,62*,x,3
CC1Nc2ncnc(N3CCN(c4ccccc4)CC3)c2N(Cc2ccc(Cl)cc2)C1=O (stereo not drawn),61*,-1,10,-1,2,13
